Experimental data from PubChem BioAssay (EPA / NIEHS).
“And” between values parts separate entries of the source, which are not always exact repeats. Equal entries are not always repeated. Records with an inconclusive call do not appear. The source made the active and inactive calls. The calls were made as follows: active = hit-call score of the fitted dose curve at least 0.9, where 1 is the maximum; inconclusive = response in the unintended direction; inactive = score below 0.9.

target: Estrogen receptor (Homo sapiens) (UniProt P03372); assay: NVS_NR_hER: NovaScreen (NVS) Nuclear Receptor Binding Assay for human Estrogen Receptor (ER) (AID 2283348)
Protocol: NVS_NR_hER is a biochemical, single-readout assay that uses extracted gene-proteins from MCF7 in a cell-free assay. Measurements were taken 18 hours after chemical dosing in a 96-well plate.NVS_NR_hER is one of one assay component(s) measured or calculated from the NVS_NR_hER assay. It is designed to make measurements of radioligand binding, a form of binding reporter, as detected with scintillation counting signals by Lysate-based radiodetection technology.Data from the assay component NVS_NR_hER was analyzed into 1 assay endpoint. This assay endpoint, NVS_NR_hER, was analyzed in the positive analysis fitting direction relative to DMSO as the negative control and baseline of activity. Using a type of binding reporter, loss-of-signal activity can be used to understand changes in the binding as they relate to the gene ESR1. Furthermore, this assay endpoint can be referred to as a primary readout, because the performed assay has only produced 1 assay endpoint. To generalize the intended target to other relatable targets, this assay endpoint is annotated to the nuclear receptor intended target family, where the subfamily is steroidal.
Binding assays used specific radioligands (tritiated, iodinated) with non-radioactive competitive displacement ligands in agonist or antagonist protocols (as indicated) and various reference compounds and inhibitors to titrate specific binding to receptors and transporters. Most enzyme assays (CYPs, kinases, phosphatases, proteases, HDACs) used recombinant protein and specific substrates (fluorescence mostly, some colorimetric and radioactive) and inhibitors, followed by a biochemical separation of substrate and product. All assays for the biochemical HTS were initially run in duplicate at a single concentration (10 uM for CYP450 assays and 25 uM for all others). […] Each assay was run with positive and negative controls, and concurrent controls on every plate. The follow-up (secondary) screen tested active chemical-pairs in concentration series, as well as a few additional assays not tested in the primary screen, some selected negative inactives, and several cases re-run in the concentration series for confirmatory purposes.

Sequence of Estrogen receptor (Homo sapiens) (P03372 whole entry, looked up): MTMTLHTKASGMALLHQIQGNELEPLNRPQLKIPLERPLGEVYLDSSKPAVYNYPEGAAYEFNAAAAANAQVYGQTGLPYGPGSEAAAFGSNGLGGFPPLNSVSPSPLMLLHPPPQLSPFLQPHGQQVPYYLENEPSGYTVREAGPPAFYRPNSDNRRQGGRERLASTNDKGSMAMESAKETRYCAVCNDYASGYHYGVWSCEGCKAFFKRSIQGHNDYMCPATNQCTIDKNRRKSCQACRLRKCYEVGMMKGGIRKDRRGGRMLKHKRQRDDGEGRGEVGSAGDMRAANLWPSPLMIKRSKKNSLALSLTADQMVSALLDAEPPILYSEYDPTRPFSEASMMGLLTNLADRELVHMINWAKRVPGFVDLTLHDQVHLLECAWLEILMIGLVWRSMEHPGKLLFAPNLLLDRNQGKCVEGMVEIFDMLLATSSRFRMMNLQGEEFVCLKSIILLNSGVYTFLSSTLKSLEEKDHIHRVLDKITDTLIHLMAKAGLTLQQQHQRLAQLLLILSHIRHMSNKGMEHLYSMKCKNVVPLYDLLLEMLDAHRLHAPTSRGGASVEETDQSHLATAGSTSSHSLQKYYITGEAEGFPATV

SMILES | outcome | AC50
CCc1ccccc1O | inactive | –
Oc1c(Cl)cc(Cl)cc1Sc1cc(Cl)cc(Cl)c1O | inactive | –
O=C(c1cc(O)c(O)c(O)c1)c1ccc(O)c(O)c1O | inactive | –
Oc1ccc(Cc2ccccc2O)cc1 | inactive | –
N=C(N)c1ccc(OCCCCCOc2ccc(C(=N)N)cc2)cc1 | inactive | –
NNc1nc(-c2ccc([N+](=O)[O-])cc2)cs1 | inactive | –
O=C1Cc2ccccc2N1c1c(Cl)cccc1Cl | inactive | –
O=C(Nc1ccc(Cl)c(Cl)c1)c1cc(Cl)cc(Cl)c1O | – | 25 µM (active)
NCc1cccc(CN)c1 | inactive | –
C=CC(C)(CCC=C(C)C)OC(C)=O (centres undefined) | – | 6.92 µM (active)
O=C(Nc1cccc([N+](=O)[O-])c1)c1cc2ccccc2cc1O | inactive | –
CCOC(=O)c1nc(C(Cl)(Cl)Cl)n(-c2ccc(Cl)cc2Cl)n1 | inactive | –
Nc1cc(Cl)c(-c2cc(Cl)c(N)cc2Cl)cc1Cl | – | 0.0384 µM (active)
C[C@]12CC[C@@H]3c4ccc(O)cc4CC[C@H]3[C@@H]1CC[C@@H]2OC(=O)CCC1CCCC1 | – | 0.00446 µM (active)
C=CC(=O)OCC(CO)(COCC(COC(=O)C=C)(COC(=O)C=C)COC(=O)C=C)COC(=O)C=C | inactive | –
CCCCCC(C)OC(=O)COc1ccc(Cl)c2cccnc12 (centres undefined) | inactive | –
CCCCCCOC(=O)c1ccc(O)cc1 | – | 5.86 µM (active)
CCCCCCCCCCCC[N+](C)(C)CCCCCCCCCCCC | – | 46.8 µM (active)
CCCCCCCCCCCCCC[n+]1ccccc1 | inactive | –
Cc1cc(Cc2cc(C)cc(C(C)(C)C)c2O)c(O)c(C(C)(C)C)c1 | inactive | –
CCCCCCc1ccc(N)cc1 | inactive | –
c1ccc(CNc2ncnc3c2ncn3C2CCCCO2)cc1 (centres undefined) | inactive | –
CC1=CC(=O)c2ccccc2C1=O | inactive | –
NC(=NCCCCCCN=C(N)/N=C(\N)Nc1ccc(Cl)cc1)/N=C(\N)Nc1ccc(Cl)cc1 | – | 9.07 µM (active) and 13.5 µM (active) and 19.2 µM (active)
